Hits are enriched below; roughly 3.3% of the tested compounds scored in any of these assays.
PfG6PD inh: PfG6PD (Plasmodium falciparum) enzyme inhibition; PfGluPho enzyme, NADPH resazurin-diaphorase fluorescence; inhibition, % at 20 µM; 350,000 tested, 0.78% active; AID 504690;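 active = inhibition reaching at least a set limit at 20 µM in the primary screen, cut at about 59% in these data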;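 also: 0% = DMSO wells with substrate and 100% = DMSO wells lacking glucose-6-phosphate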
M18AAP inhibitor: PfM18AAP enzyme inhibition. recombinant PfM18AAP, H-Glu-NHMec fluorogenic cleavage. inhibition, % at 7.35 µM. AID 1822. 290,000 tested, 1.2% active;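 active = inhibition above the campaign mean inhibition over all tested compounds plus 3 SD, cut at about 28% in these data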;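 also: 0% = plate median of test compound wells and 100% = 2 mM ZnCl2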
MBD2 DNA inh: blocks human MBD2 binding to methylated DNA | Q9UBB5 | TR-FRET, MBD2 binding to methylated oligonucleotide | inhibition, % at 4.4 µM | 370,000 tested, 0.31% active; in the data active = inhibition above about 13%
PRMT1 inh: inhibitors of human PRMT1 | Q99873 | recombinant PRMT1, activity-based probe fluorescence polarization | 370,000 tested, 1.3% active | inhibition, % at 2.79 µM | AID 652257;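 active = inhibition above about 21% made by adding two undisclosed values, limit read from the data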
Target sequence (Q99873 whole entry, looked up): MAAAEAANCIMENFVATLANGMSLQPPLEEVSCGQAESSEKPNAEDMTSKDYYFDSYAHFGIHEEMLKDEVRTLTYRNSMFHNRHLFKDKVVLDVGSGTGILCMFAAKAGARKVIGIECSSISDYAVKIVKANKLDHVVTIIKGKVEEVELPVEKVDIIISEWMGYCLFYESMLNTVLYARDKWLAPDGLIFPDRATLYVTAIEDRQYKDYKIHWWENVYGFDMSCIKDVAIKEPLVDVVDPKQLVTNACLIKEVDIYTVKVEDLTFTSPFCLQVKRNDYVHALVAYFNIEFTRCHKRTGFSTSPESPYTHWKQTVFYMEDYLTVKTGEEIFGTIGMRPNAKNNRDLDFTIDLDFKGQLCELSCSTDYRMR
UHRF1 MBD2 ctr: blocks human UHRF1 binding to methylated DNA | 370,000 tested, 0.75% active | Q96T88 | inhibition, % at 4.4 µM | UHRF1 binding to methylated oligo, TR-FRET; in the data active = inhibition above about 21%;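 also: UHRF1 SRA domain binding a hemimethylated CpG hairpin DNA probe; 0% = median of test compound wells and 100% = reference inhibitor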
* marks the source's active call; other numbers are inactive results; . = no result given; + = active, no number.

SMILES	PfG6PD inh	M18AAP inhibitor	MBD2 DNA inh	PRMT1 inh	UHRF1 MBD2 ctr
Cn1c(=O)cc2c3c(c(N4CCCCC4)ccc31)C(=O)c1ccccc1-2	-4.2	1.4	-7.8	18.4	2.2
O=C(/C(=N/O)c1ccccc1)c1ccccc1	-10.8	.	3.2	-3.1	0.5
S=c1nc(-c2csc3c2CCCC3)[nH][nH]1	8.3	5.6	4.4	21.7*	2.7
S=c1nc(-c2ccccc2)n(-c2ccccc2)[nH]1	32.6	29.5*	-1.9	-3.8	-2.0
Cc1cccc(N2CCN(C(=O)C3CCN(S(=O)(=O)N4CCOCC4)CC3)CC2C)c1 (stereo not drawn)	-2.8	-3.0	2.0	0.6	74.2*
NC(Cc1c[nH]c2ccccc12)C(=O)NCc1ccccc1 (stereo not drawn)	-7.1	-1.1	-2.3	-2.2	25.0*
Cc1ccsc1/C=N/NC(=O)Cc1ccc(Cl)cc1	13.0	-6.7	-4.8	1.9	-0.6
CCOc1ccccc1C1C(C(=O)Nc2ccccc2OC)=C(C)Nc2nc(CCCO)nn21 (stereo not drawn)	-13.7	.	1.5	-0.1	22.2*
O=C(Cn1cnc2sc(-c3ccccc3)cc2c1=O)NCc1ccco1	1.8	15.4	10.2	1.8	50.5*
CCOC(=O)c1c(C)[nH]c(C=Nc2ccccc2)c1O	.	-3.9	.	.	.
CCc1ccc(S(=O)(=O)/N=C2/C=C(Sc3ncn[nH]3)C(=O)c3ccccc32)cc1	106.7*	46.5*	.	.	.
COc1cc(N2CCCC2)c(OC)cc1/C=C1/NC(=S)NC1=O	35.4	28.5*	-11.8	-10.4	-16.7
Clc1ccc(CN2CCN(N=Cc3cccc(OCc4ccccc4)c3)CC2)cc1	.	.	1.0	-9.8	0.1
O=C(CSc1nnc(CNC(=O)c2ccc(F)cc2)o1)NCC1CCCO1 (stereo not drawn)	-6.7	-14.5	-4.0	3.6	0.0
Cn1ccc2cc(S(=O)(=O)N3CCN(S(=O)(=O)c4c(F)cccc4F)CC3)ccc21	.	.	7.5	-0.8	-2.5
CCCCCCN1C[C@@H](n2cc(-c3ccc(F)cc3)nn2)[C@H](O)C[C@@H]1c1ccccc1	36.1	.	0.1	-0.3	2.4
Cc1cc(C)cc(OCC(=O)NC2CCCc3ccccc32)c1 (stereo not drawn)	9.6	-0.7	-0.9	-4.6	21.3*
CN1C(=O)[C@@]2(O[C@H]3c4ccccc4C=CN3C3=C2C(=O)CCC3)c2ccccc21	.	.	-1.4	-5.5	-2.1
Cn1c(CCN2CCN(c3ccccn3)CC2)nc2cc(NS(=O)(=O)c3ccccc3)ccc21	15.7	6.2	-2.3	2.8	-0.6
COc1ccc(C(=O)CCN2CCc3cc(OC)c(OC)cc3C2)cc1	20.8	-4.2	-2.9	21.8*	1.8
O=C(O)C1CCN(C(=O)CSc2nc3ccccc3s2)CC1	-9.0	-4.9	-2.6	1.8	0.3
CC(C)=CCC/C(C)=C/CNC(=O)C[C@H]1C[C@H](C(=O)N2CCCCC2)[C@@]2(C)c3[nH]c4cc(-c5ccco5)ccc4c3CCN2C1=O	23.3	.	0.1	23.8*	5.4
COc1ccc2[nH]c(=O)c(CN(Cc3nnnn3Cc3ccco3)C3CCCCC3)cc2c1	35.0	-43.5	-2.4	2.1	0.6
CCOc1ccc(S(=O)(=O)N(CC(=O)N/N=C/c2ccc(-c3ccc([N+](=O)[O-])cc3)o2)c2ccccc2)cc1	21.7	5.9	11.7	8.8	28.0*
CC(=O)Nc1ccc(SCc2c(C)noc2C)cc1	-15.9	-3.6	3.4	21.4*	0.6
SMILES	PfG6PD inh	M18AAP inhibitor	MBD2 DNA inh	PRMT1 inh	UHRF1 MBD2 ctr
CC(=O)Nc1ccc(S(=O)(=O)N2CCN=C2SCc2ccc(C)cc2)cc1	18.1	-3.1	6.5	-1.6	1.2
CC(=O)Nc1ccc(Nc2c3c4c(cccc4n(C)c2=O)C(=O)c2ccccc2-3)cc1	-1.8	4.2	-6.0	71.3*	-6.4
CCN1/C(=C/C=C/c2oc3ccc4ccccc4c3[n+]2CC)Oc2ccc3ccccc3c21	60.4*	-4.2	.	.	.
CCCCNC(=O)C1(C(=O)C2CC2)CC(c2ccccc2C(F)(F)F)=NO1 (stereo not drawn)	.	.	1.5	3.0	2.5
CC(=O)Nc1ccc(SCc2ncc(-c3ccccc3)o2)cc1	1.0	4.2	2.4	22.5*	1.5
COCc1cc(N2CCN(C(=O)OC(C)(C)C)C[C@@H]2C)ccc1N1CCS(=O)(=O)CC1	.	.	2.1	-4.0	0.3
CCc1ccccc1NC(=O)c1cc(C)nn1-c1ccccc1	.	.	3.2	-1.3	2.0
CCN(CC)C(=O)CC[C@H]1CC[C@]2(CCCN(C(=O)C3CCCC3)C2)O1	.	.	-4.5	3.3	-0.4
C=CCSC1=C(C#N)C(c2ccccc2OCC)CC(=O)N1 (stereo not drawn)	10.9	-2.9	-3.0	21.8*	0.9
COc1cc(CN2CCSCC2)c([N+](=O)[O-])cc1OC	19.9	25.7	1.4	3.2	2.0
O=C(O)c1cc([N+](=O)[O-])ccc1NCCc1ccccc1	24.3	1.4	11.3	0.4	25.1*

Compound activity from PubChem.
